Results from publication PMC4336329 (PLoS ONE, 2015).
Out of some 310,000 compounds screened, about 14,000 (4.5%) showed an effect of 50% or more. Effects have a minus sign here. What follows is part of a selection rich in strong results, with near analogues and random picks from the rest.

What follows are compounds tested against human ether-à-go-go-related gene (hERG) potassium channel (human, UniProt Q12809) (assay: primary screen, population patch clamp on CHO cells stably expressing hERG; higher = less effect of the substance).
Chain of human ether-à-go-go-related gene (hERG) potassium channel (Q12809 whole entry, looked up): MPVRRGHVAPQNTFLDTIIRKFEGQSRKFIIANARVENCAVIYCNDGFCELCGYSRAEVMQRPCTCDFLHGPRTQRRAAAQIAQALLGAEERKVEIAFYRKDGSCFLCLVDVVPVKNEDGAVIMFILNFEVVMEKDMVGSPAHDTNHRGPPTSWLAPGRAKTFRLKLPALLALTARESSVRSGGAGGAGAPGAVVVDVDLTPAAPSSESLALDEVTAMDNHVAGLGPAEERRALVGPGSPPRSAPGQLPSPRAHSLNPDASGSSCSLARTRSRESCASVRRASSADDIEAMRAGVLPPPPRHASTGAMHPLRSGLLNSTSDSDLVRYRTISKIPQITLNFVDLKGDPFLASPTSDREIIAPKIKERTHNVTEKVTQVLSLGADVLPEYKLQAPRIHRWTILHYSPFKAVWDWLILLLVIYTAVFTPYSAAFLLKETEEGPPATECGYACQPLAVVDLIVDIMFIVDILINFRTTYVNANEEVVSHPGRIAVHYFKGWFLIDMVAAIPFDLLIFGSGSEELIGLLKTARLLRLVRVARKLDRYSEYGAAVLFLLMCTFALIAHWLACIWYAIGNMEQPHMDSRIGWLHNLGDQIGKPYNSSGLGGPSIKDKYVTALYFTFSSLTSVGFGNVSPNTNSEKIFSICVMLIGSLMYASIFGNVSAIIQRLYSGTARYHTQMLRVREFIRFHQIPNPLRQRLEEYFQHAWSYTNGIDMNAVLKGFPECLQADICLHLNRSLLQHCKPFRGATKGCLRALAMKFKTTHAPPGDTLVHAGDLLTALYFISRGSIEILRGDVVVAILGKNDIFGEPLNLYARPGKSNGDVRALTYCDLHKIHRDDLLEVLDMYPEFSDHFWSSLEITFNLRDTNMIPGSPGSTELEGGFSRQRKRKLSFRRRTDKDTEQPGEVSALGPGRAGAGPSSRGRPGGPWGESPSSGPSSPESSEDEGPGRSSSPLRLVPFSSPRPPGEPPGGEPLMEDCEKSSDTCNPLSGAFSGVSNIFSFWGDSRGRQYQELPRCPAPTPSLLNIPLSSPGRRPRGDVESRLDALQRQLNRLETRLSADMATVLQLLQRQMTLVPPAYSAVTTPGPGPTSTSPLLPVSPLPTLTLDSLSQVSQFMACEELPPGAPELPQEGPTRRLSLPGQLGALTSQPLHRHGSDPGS
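Further: peak tail current of the secondary pulse compared with the same well before compound.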

Row | SMILES | hERG current change (%, negative = inhibition) at 10uM
1 | O=C(c1ccc(-c2cccc(Cl)c2)o1)N1CCN(c2ccc([N+](=O)[O-])cc2)CC1 | -58.9%
2 | Cc1nc2ccccc2c2oc(C(=O)N3CCC(C)CC3)cc12 | -30.5%
3 | Cc1c(C(=O)NCc2ccccc2CN2CCCC2)oc2c(F)cccc12 | -70.5%
4 | CC(=O)Nc1ccc(C(=O)CN2C(=O)NC3(CCOc4ccccc43)C2=O)c(F)c1 (centres unmarked) | -20.5%
5 | O=C(Nc1ccc(NC(=O)c2cccs2)cc1)c1ccc2c(c1)OCCO2 | 15.6%
6 | CCOc1ccc(-n2c(Cc3ccccc3)nnc2SCc2c(C)noc2C)cc1 | -74.1%
7 | CCOc1c2ccc(C(=O)NCCCCc3ccccc3)cc2nn1CC | -14.1%
8 | CC(C)c1ccc(NC(=O)C2C3C=CC4(O3)C2C(=O)N(CCCN2CCOCC2)C4C(=O)NC2CCCCC2)cc1 (centres unmarked) | 19.9%
9 | Cc1cc(C)n(Cc2ccc(C(=O)O)o2)n1 | 11.5%
10 | CC1(C)OCC(COC(=O)Nc2cccnc2)([N+](=O)[O-])CO1 | 23.8%
11 | COc1ccccc1OCC(O)CO (centres unmarked) | 12.4%
12 | COc1ccc(N(C(=O)Cn2nnc(-c3ccccc3F)n2)C(C(=O)NCC2CCCO2)c2ccc(Cl)cc2)cc1 (centres unmarked) | 22.6%
13 | CCOC(=O)C(C)On1c(-c2ccc(Cl)cc2)nc2ccc([N+](=O)[O-])cc21 (centres unmarked) | -20.4%
14 | COc1cc2c3nnc(-c4ccccc4)c-3cn(Cc3ccc(F)cc3)c2cc1OC | -76.8%
15 | CCOc1ccc2oc(C(=O)NCC3CCCO3)c(C)c2c1 (centres unmarked) | 11%
16 | COc1ccc(OCCCCN2CCC(C)CC2)cc1.O=C(O)C(=O)O | -29%
17 | COc1cc(/C=N/NC(=O)CCN2CCN(Cc3ccccc3)CC2)cc(OC)c1OC | -29.2%
18 | O=C(Nc1ccc2c(c1)OCO2)Oc1ccccc1 | -7.16%
19 | Cc1cc(S(=O)(=O)N2CCCC2)ccc1OCC(=O)NCc1ccccc1 | -11.8%
20 | COc1ccc(-n2cc(CNCCCN3CCCC3=O)c(-c3ccccc3Cl)n2)cc1 | -60.9%
21 | CCc1ccccc1NC(=S)N(CCCN1CCN(C)CC1)Cc1cccs1 | -46%
22 | CCC(C)C(NC(=O)c1ccccc1NC(=O)c1ccc(OC)cc1)C(=O)NCCCn1ccnc1 (centres unmarked) | -1.96%

Row | SMILES | hERG current change (%, negative = inhibition) at 10uM
23 | COc1ccc(N(CC(=O)NC2CCCCC2)C(=O)c2ccc(C)s2)c(OC)c1 | -18.1%
24 | C#CC[N+](C)(C)CC#Cc1ccc(C)cc1.[Br-] | 6.33%
25 | Cc1cccc(NC(=O)CN2CCN(C(=O)C(C)Oc3ccc(C#N)cc3)CC2)c1C (centres unmarked) | -76.9%
26 | COc1cc(CC(=O)N/N=C/c2ccccc2)c([N+](=O)[O-])cc1OC | 0.219%
27 | COc1cc(C)ccc1OCCCCNCc1ccccc1.O=C(O)C(=O)O | -0.752%
28 | CCc1ccccc1OCC(=O)OCC(=O)c1c(N)n(C)c(=O)n(C)c1=O | -53.6%
29 | COC(=O)c1c(NC(=O)c2cccc(S(=O)(=O)N3CCN(C)CC3)c2)sc(C)c1C | 13.4%
30 | O=C(Nc1ccccc1N1CCN(C(=O)c2ccccc2)CC1)c1ccc(Br)o1 | -63.5%
31 | NC(=O)CSc1nnc(-c2ccccc2Br)n1-c1cccc(C(F)(F)F)c1 | -11.9%
32 | COC(=O)c1[nH]c2ccc(Cl)cc2c1NC(=O)CN1CCC(C(N)=O)CC1 | -2.26%
33 | O=C(Cn1[nH]c(=O)c2ccccc2c1=O)N1CC=C(c2ccccc2)CC1 | -4.76%
34 | O=c1c2oc3ccccc3c2[nH]c(=S)n1-c1ccc(F)cc1 | 25.3%
35 | Cc1coc2cc3oc(=O)c(CCC(=O)N4C[C@H]5C[C@@H](C4)c4cccc(=O)n4C5)c(C)c3cc12 | -42.5%
36 | CCN1CN(CCc2ccccc2)CNC1=S | 5.61%
37 | COc1ccc(C)cc1NC(=O)c1ccc(S(=O)(=O)N2CCOCC2)cc1 | 2.48%
38 | CCCCn1c(CNC(C)=O)nc2ccccc21 | 3.5%
39 | O=C(CN1CCOCC1)N/N=C/C=C/c1ccccc1 | -26.3%
40 | Cc1nn(C)cc1C(=O)NNC(=S)Nc1ccc(Cl)cc1 | 12.6%
41 | Cn1c(=O)c2nc(-c3ccccc3)oc2c2ccccc21 | -1.46%
42 | COCCNC(=O)C(c1ccc(F)cc1)N(CCOC)C(=O)CCC(=O)Nc1nccs1 (centres unmarked) | 0.0239%
43 | S=C(NCc1ccccc1)Nc1ccc(Cl)cc1 | -25.1%
44 | c1ccc2c(c1)ncn2-c1ccc(-c2ccnc3ncnn23)cc1 | -68%

Row | SMILES | hERG current change (%, negative = inhibition) at 10uM
45 | O=C(Nc1nnc(-c2ccccc2Cl)s1)C1CCN(S(=O)(=O)c2ccc(Cl)cc2)CC1 | 28.1%
46 | CCN(CC(=O)NCc1cccs1)C(=O)c1cccc(S(=O)(=O)NC)c1 | -12.2%
47 | COc1ccc(-c2[nH]ncc2CN2CCC(N3CCSCC3)CC2)cc1F | -22.5%
48 | CC(=O)NNc1nc(-c2ccccc2)c2cc(Br)ccc2n1 | 5.01%
49 | O=C(C1=C[C@@H](C2CC2)C[C@@H](OCc2ccc(CO)cc2)O1)N1CCN(Cc2ccccc2)CC1 | -58.7%
50 | O=C(c1ccc2ccccc2c1)N1CCN(S(=O)(=O)/C=C/c2ccccc2)CC1 | -31.9%
51 | C/C=C/c1ccc(OCCN2CCc3ccccc3C2)c(OC)c1 | -77.7%
52 | CCCCOC(=O)c1ccc(NC(C)=O)cc1 | -11.2%
53 | O=C(CSc1nnc(C2CC2)n1CC1CCCO1)Nc1ccc(Cl)cc1 (centres unmarked) | -56.8%
54 | Cc1c(N=Cc2nc3ccccc3[nH]2)c(=O)n(-c2ccccc2)n1C | 5.52%
55 | O=C(O)CCN1C(=O)CC(N2C(=O)/C(=C/c3ccc(Cl)cc3)SC2=S)C1=O (centres unmarked) | 18.8%
56 | CCC1CSC(Nc2ccc(C(=O)/C=C/c3cccc(C)c3)cc2)=N1 (centres unmarked) | 14.4%
57 | COc1ccccc1Oc1ccc(N2CC(C(=O)OCC(=O)c3ccccc3)CC2=O)cc1 (centres unmarked) | 18%
58 | Cc1ccc(NC(=O)CC2C(=O)NCCN2C(=O)c2ccc(F)cc2)cc1 (centres unmarked) | -26.3%
59 | CC(=O)Nc1ccc(C2=NN(c3ccccc3)C(c3cccs3)C2)cc1 (centres unmarked) | 7.7%
60 | Cc1cc(C(=O)Nc2ccc(S(=O)(=O)N3CCCC3)cc2)no1 | 23.6%
61 | Cc1ccc(NS(=O)(=O)c2ccc(C(=O)N3CCCCCC3)cc2)cc1 | -8.38%
62 | CN(Cc1ccccc1)C(=O)c1nc2ccccn2c1CNCCCOc1cccnc1 | -52.3%
63 | NC(=O)c1ccc(-n2nnnc2SCC(=O)Nc2ccccc2)cc1 | 14.3%
64 | O=C(O)c1cc(-c2cccs2)nc2ccc(Br)cc12 | 21%
65 | Cc1ccc(S(=O)(=O)NCCNC(=O)c2ccccc2)cc1 | 12.4%
66 | CC(=O)c1ccc(NC(=O)CCCC(=O)c2ccccc2)cc1 | 12.6%

Row | SMILES | hERG current change (%, negative = inhibition) at 10uM
67 | Cc1ccc(NC(=S)NC2CC3CCC(C2)N3Cc2ccco2)cc1C (centres unmarked) | -36.1%
68 | COc1ccc(N2CCN(c3nc4ccccc4nc3NS(=O)(=O)c3ccccc3)CC2)cc1 | 1.21%
69 | Cc1cc(N/N=C/c2ccc(O)cc2O)c2ccccc2n1 | 4.97%
70 | O=C(CSc1nnc(-c2ccc(O)cc2)n1Cc1ccco1)c1cccs1 | -14.9%
71 | CC(=O)c1cccc(Nc2nc(-c3ccccc3)nc3ccccc23)c1.Cl | 26.9%
72 | COC(=O)c1sccc1NC(=O)c1ccccc1F | 15.3%
73 | Cc1csc2nc(CSc3nc4ccccc4o3)c(Br)n12 | 7.03%
74 | O=C(Nc1cc(C(F)(F)F)ccc1N1CCOCC1)c1ccccc1F | -4.2%
75 | Cl.c1ccc2c(NCC3CCCO3)nc(N3CCOCC3)nc2c1 (centres unmarked) | -49.5%
76 | Cc1cc(NN)nc(NS(=O)(=O)c2ccccc2)n1 | 25.7%
77 | CCOC(=O)c1ccc2ncc(C(=O)OCC)c(NCCN(C)C)c2c1 | -69.5%
78 | COCCCNC(=O)c1cc2c(=O)n3cc(C)ccc3nc2nc1NCC1CCCO1 (centres unmarked) | -71.9%
79 | COCc1ccc(C(=O)N(C)CC2CCCN(CCc3ccc(Cl)cc3)C2)o1 (centres unmarked) | -78.9%
80 | CSc1ccc(C(=O)C2CCCN(C(=O)Cn3cnnn3)C2)cc1 (centres unmarked) | -12.8%
81 | COc1ccc2cc(C(=O)C3CCCN(C(=O)c4cccnc4)C3)ccc2c1 (centres unmarked) | -25.1%
82 | O=C(O)CC(NS(=O)(=O)c1cccc2nsnc12)c1ccc(F)cc1 (centres unmarked) | -17.2%
83 | COC(=O)CNC(=O)c1ccccc1C | 11.2%
84 | CC1=NNC(=O)C1CCC(=O)N/N=C\c1ccccc1[N+](=O)[O-] (centres unmarked) | 0.38%
85 | COc1ccccc1NC(=O)CN1CCC(c2nc3ccccc3[nH]2)CC1 | -43.6%
86 | Cc1cc(C(=O)C(=O)O)c(C)n1-c1ccc(Cl)cc1 | -43.4%
